MCF10A rereplic: DNA re-replication induction in MCF 10a cells | MCF 10A DNA re-replication, Hoechst nuclear intensity, 48 h | Potency, µM (doses to about 46.1 µM), most hits filed as activators | actives 2.9% (n = 350,000); note: nearly all actives have a fitted effect of over 50% in size
KB-3-1 tox: kills parental KB-3-1 adenocarcinoma cells; KB-3-1 viability, CellTiter-Glo ATP luminescence, 72 h; Potency, µM (series often up to 46.1 µM), hits mostly cytotoxic; actives 1.4% (n = 400,000); AID 1347075; note: nearly all actives have a fitted effect of over 60% in size
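Parental KB-3-1 viability, qHTS format: 72 h compound exposure, 37 °C; CellTiter-Glo; media-only wells and DMSO plates as controls; concentration-effect fits on corrected data.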
ELG1 DNA repair: blocks ELG1-dependent DNA repair in HEK293T cells; AID 504467; Potency, µM (titrated, usually from 46.1 µM), actives largely listed as inhibitors; HEK293T ELG1-luciferase reporter, luminescence, 16 h; DNA damage induced by 5-fluorouridine; actives 2.3% (n = 330,000); note: nearly all actives have a fitted effect of over 55% in size
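Step one: seed 2,000 cells per well. Step two: pin-transfer compound or DMSO alongside 5-fluorouridine. Step three: incubate 16 hr, 37 °C, 5% CO2. Step four: add ONE-Glo, wait 30 min, read luminescence.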
SW480 rerep: induces DNA re-replication in SW480 colon adenocarcinoma cells. SW480 DNA re-replication, Hoechst DNA content imaging, 48 h. actives 1.8% (n = 340,000). Potency, µM (titrated, usually from 46.1 µM), usual class: activators; note: nearly all actives have a fitted effect of over 55% in size
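Treated cells incubate 48 hr (37 C, 5% CO2), are stained 40 min with Hoechst, and nuclear fluorescence is enumerated; a rise in nuclei with high DNA signal marks re-replication.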
KB-V1 MDR tox: KB-V1 MDR subline cytotoxicity; Potency, µM (titrated, usually from 46.1 µM), most hits filed as cytotoxic; actives 3.4% (n = 400,000); KB-V1 MDR cells viability, CellTiter-Glo, 72 h; AID 1347076; note: nearly all actives have a fitted effect of over 60% in size
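Cytotoxicity toward P-gp-expressing KB-V1 cells was determined as loss of CellTiter-Glo luminescence after 72 h at 37 degrees C. Compounds were tested in quantitative HTS format across a concentration range, with curves fitted to normalized data.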
Each line names hits and unclear results; the compound was inactive in the other large screens; ! = a repeat was not active. An excerpt weighted towards active compounds, which were near 8.1% of everything screened. Calls come from the whole dose curve; as a rule, active = well fitted curve in the direction sought with a large enough effect; inconclusive = small, poorly fitted or top-dose-only effect, or another doubt; inactive = no such curve, though single readings can be large; an effect the other way counts as inactive or inconclusive.

COc1ccc(C(=O)Nc2ccccc2C(=O)N2CCOCC2)cc1OC	none
COCCn1c(CN(C)Cc2ccccc2)nc2c1c(=O)n(C)c(=O)n2C	ELG1 DNA repair inconclusive, KB-V1 MDR tox inconclusive
O=c1oc2ccccc2c(Nc2cccc(O)c2)c1[N+](=O)[O-]	MCF10A rereplic 18µM
COCc1[nH]nc2c1C(c1ccnc3ccccc13)C(C#N)=C(N)O2 (stereo not drawn)	MCF10A rereplic inconclusive, SW480 rerep 16.4µM
N#Cc1nc(N)nc(N2CCCCC2)n1	none (no result: MCF10A rereplic, ELG1 DNA repair, SW480 rerep)
N#Cc1ccccc1S(=O)(=O)NC(=O)[C@H]1O[C@@H](n2cnc3c(N)ncnc32)[C@H](O)[C@@H]1O	none (no result: MCF10A rereplic, ELG1 DNA repair, SW480 rerep)
COc1ccccc1-c1cc(C(=O)NCc2ccccc2)no1	none
CCN(CC)c1ccc(/C=C(\C#N)C(=O)c2ccc(Br)cc2)cc1	MCF10A rereplic 13µM, SW480 rerep inconclusive
N#Cc1c(NC(=O)CSc2nc3ccccc3s2)sc2c1CCCC2	MCF10A rereplic inconclusive, KB-V1 MDR tox 16µM
Cn1c(SCC(=O)Nc2nccs2)nnc1C12CC3CC(CC(C3)C1)C2	KB-V1 MDR tox 20.6µM
C=CCn1c(SCc2cc(C(C)=O)ccc2OCC)nc2ccccc2c1=O	MCF10A rereplic 1µM, KB-3-1 tox 1.2µM, ELG1 DNA repair inconclusive, SW480 rerep 1.8µM, KB-V1 MDR tox 2.3µM
CC1=C(C(=O)Nc2ccccc2C)C(c2ccc(C)o2)n2c(s/c(=C/c3ccccc3)c2=O)=N1 (stereo not drawn)	ELG1 DNA repair inconclusive
CCc1ccc(C(=O)N2CCN(c3ccc(NC(=O)c4cccnc4)cc3)CC2)cc1	ELG1 DNA repair 23µM, SW480 rerep inconclusive, KB-V1 MDR tox inconclusive
CCC1CCCCN1C(=O)c1cc(COc2ccc3ncccc3c2)on1 (stereo not drawn)	KB-3-1 tox 4.1µM, ELG1 DNA repair inconclusive, KB-V1 MDR tox 1.6µM
COc1ccccc1NC(=O)Nc1ccnn1C1CCN(C(=O)C2CCOC2)CC1 (stereo not drawn)	none (no result: MCF10A rereplic, ELG1 DNA repair, SW480 rerep)
O=C1C(=O)c2ccccc2C(O)=C1c1cccc([N+](=O)[O-])c1	KB-3-1 tox inconclusive, ELG1 DNA repair inconclusive, SW480 rerep 23µM, KB-V1 MDR tox inconclusive
O=C(CNC(=O)OCc1ccccc1)OC(c1ccccc1)c1ccccc1	none (no result: ELG1 DNA repair)
CCOC(=O)c1cnc(Nc2ccc(OCC)cc2)nc1C	MCF10A rereplic inconclusive, ELG1 DNA repair inconclusive
CCN(CC)C(=O)c1sc2c(c1C)c(=O)n(Cc1ccccc1)c(=O)n2CC(=O)Nc1ccc(OC)cc1	none (no result: MCF10A rereplic, ELG1 DNA repair, SW480 rerep)
Cc1ccc(NC(=O)Cn2c(=O)n(Cc3ccccc3)c(=O)c3c(C)c(C(=O)N(C)C)sc32)c(C)c1	none (no result: MCF10A rereplic, ELG1 DNA repair, SW480 rerep)
O=C(O/N=C\c1ccc(N2CCCCC2)c([N+](=O)[O-])c1)c1cccc(C(F)(F)F)c1	KB-3-1 tox inconclusive, KB-V1 MDR tox inconclusive
N#Cc1c(NC(=O)COC(=O)C2CC3C=CC2C3)oc(-c2ccccc2)c1-c1ccccc1 (stereo not drawn)	MCF10A rereplic 18µM
C#CCN(Cc1ccccc1)S(=O)(=O)C=C	MCF10A rereplic 25.9µM, KB-3-1 tox inconclusive, SW480 rerep inconclusive
Cc1cc(C)nc(-n2nc(C)cc2NC(=O)CN2CCc3ccccc3C2)n1	MCF10A rereplic inconclusive, ELG1 DNA repair 3.7µM, KB-V1 MDR tox inconclusive
CCN(CC)S(=O)(=O)c1ccc2[nH]cc(C(=O)NCCC3=CCCCC3)c(=O)c2c1	MCF10A rereplic inconclusive, KB-3-1 tox inconclusive, ELG1 DNA repair 13µM
CCCCCCCCN1[C@@H](CC(C)=O)c2cc(C(F)(F)F)ccc2S1(=O)=O	KB-3-1 tox inconclusive, SW480 rerep inconclusive, KB-V1 MDR tox 18.4µM! (no result: ELG1 DNA repair)
Cc1cccc(C(=O)NC2(C(F)(F)F)N=C(c3ccccc3)N(C3CCCCC3)C2=O)c1 (stereo not drawn)	none (no result: MCF10A rereplic, ELG1 DNA repair, SW480 rerep)
CC1CCN(C(=S)Nc2ccc3nc4n(c(=O)c3c2)CCCCC4)CC1	MCF10A rereplic inconclusive, KB-V1 MDR tox 6.51µM
Cc1nc2c(sc3nc4c(cc32)COC(C)(C)C4)c(=O)n1Cc1ccccc1	ELG1 DNA repair inconclusive, KB-V1 MDR tox 5.2µM
C/C(=N\NC(=O)c1cc(C2CC2)nc2ccccc12)c1ccc(C)s1	MCF10A rereplic inconclusive, SW480 rerep inconclusive
Nc1ccc(Cc2ccc(N)c(O)c2)cc1O	ELG1 DNA repair 9.2µM
C=CCn1c(SCC(=O)NNC(=S)Nc2ccccc2)nnc1-c1ccccc1	none
Cc1noc(/C=C/c2ccco2)c1S(=O)(=O)N1CCC(C(=O)N2CCc3ccccc3C2)CC1	MCF10A rereplic 18µM, KB-3-1 tox inconclusive, ELG1 DNA repair inconclusive, SW480 rerep inconclusive
NC(=S)NN=C1c2cc(Cl)ccc2-c2c1cc(Cl)cc2[N+](=O)[O-]	KB-3-1 tox 6.5µM, SW480 rerep inconclusive, KB-V1 MDR tox 15µM (no result: ELG1 DNA repair)
O=C(c1ccc([N+](=O)[O-])o1)N1CCN(Cc2ccccc2)CC1	SW480 rerep inconclusive
O=C(NCCCN1CCOCC1)c1ccc(Cl)c([N+](=O)[O-])c1	MCF10A rereplic inconclusive (no result: ELG1 DNA repair)
CCOC(=O)c1cc(C#N)c(N2CCOCC2)nc1-c1ccccc1	ELG1 DNA repair inconclusive, SW480 rerep inconclusive
CCOC(=O)c1c(NC(=O)c2cc(-c3ccc(OC)cc3)on2)sc(C)c1C	none (no result: MCF10A rereplic, ELG1 DNA repair, SW480 rerep)
CCN(CC)CCNC(=O)c1ccc(NC(=O)c2ccc3c(c2)CCC3)cc1	ELG1 DNA repair inconclusive, SW480 rerep 18µM

Assay outcomes (PubChem)
